Data taken from PubChem BioAssay (NCI).
Compounds without any hit were thinned out: in the full panel of roughly 83,000, 20% have a hit.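 A percent growth of 40 corresponds to 60% growth inhibition; 0 means no net growth; -100 means all cells died. Active threshold: below 10.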 Activity calls are given as the source filed them.

These compounds were tested on HCC-2998 colon (assay: NCI-60 one-dose screen, 48 h (100 = growth as untreated, 0 = no growth, -100 = all killed)). Conditions: 10 µM unless noted.

Row | SMILES | growth
1 | CC12CC[C@@H]3[C@]4(C)COC(c5cn[nH]c5-c5ccc(Cl)cc5)O[C@@H]4CC[C@@]3(C)[C@@H]1CC(C1=CCOC1=O)O2 (stereo partly drawn) | 58% (inactive)
2 | S=c1c2ccccc2nc2n1CCc1c-2[nH]c2ccccc12 | 64.9% (inactive)
3 | CCCCSc1nc(NCCc2c[nH]c3ccccc23)c(C#N)c(-c2ccccc2)n1 | 16.3% (inactive)
4 | CC(C)c1sc(NC(=O)c2cc(NC(=O)c3cc(NC(=O)c4cscn4)cn3C)cn2C)nc1C(=O)NCCCN(C)C | -74.9% (active)
5 | CC(=O)Nc1ccc(-n2cnc3ccc(-c4ccc(O)cc4)cc32)cc1 | 66.3% (inactive)
6 | Cc1ccc(NCC(=O)Cn2cc(COc3ccc(C=Nc4cnc5ccccc5c4)cc3)nn2)cc1 | 101% (inactive)
7 | Cc1ccc([C@H]2C(C(=O)c3ccc(Cl)cc3)C3(N[C@@H]2c2ccccc2)C(=O)Nc2ccc(Br)cc23)cc1 (stereo partly drawn) | 25.7% (inactive)
8 | Cn1cc(-c2nnc(N)nc2-c2c[nH]c3ccc(Br)cc23)c2cc(Br)cnc21 | 72.7% (inactive)
9 | O=C(c1ccccc1)c1ccc2nc(-c3ccc(F)cc3)[nH]c2c1 | 91% (inactive)
10 | COc1ccc(-c2nc(SCC(C)C)nc(NCCc3c[nH]c4ccccc34)c2C#N)cc1 | 62.6% (inactive)
11 | S=C(Nc1ccccc1)Nc1ccc(OCc2nc3ccccc3[nH]2)cc1 | 17.3% (inactive)
12 | O=C(/C=C/Nc1ccc(Cl)cc1)c1ccc2c(c1)Nc1ccccc1S2 | 44.2% (inactive)
13 | COc1ccc(C(=O)/C=C/c2ccc(OCc3ccc(F)cc3)c(OC)c2)cc1OC | 16.8% (inactive)
14 | COc1c(F)ccc(C(=O)Nc2ccc3nc(NC(=O)C4CCCN(S(=O)(=O)c5cccc(C(F)(F)F)c5)C4)sc3c2)c1F (stereo not drawn) | 107% (inactive)
15 | Cn1cc(-c2cc(N)n3nc(-c4c[nH]c5ccccc45)cc3n2)c2cccnc21 | -31.6% (active)
16 | Cc1ccc(C(=O)CSc2nc3ccc(C)cc3c(=O)n2-c2ccc(F)cc2)cc1 | 83.5% (inactive)
17 | O=C(NNc1ccccc1)n1c(=O)c2ccccc2c(=O)n1-c1ccccc1 | 108% (inactive)
18 | Cc1nc(Nc2ccccn2)sc1C(=O)CC(SCC(=O)Nc1ccc(Cl)cc1)c1ccccc1F (stereo not drawn) | 17.2% (inactive)
19 | O=c1onc(-c2cc3ccccc3nc2Cl)n1-c1cccc2ccccc12 | 71.1% (inactive)
20 | N#Cc1c(-c2cccc(Cl)c2Cl)cc(-c2c[nH]c3ccccc23)[nH]c1=O | 88.1% (inactive)
21 | CC(=O)OC[C@@]1(C)C2CC[C@]3(C)C(CC=C4C5CC(C)(C)CC[C@]5(C(=O)Nc5ccc(Br)cc5)CC[C@]43C)[C@@]2(C)C[C@@H](OC(C)=O)[C@@H]1OC(C)=O (stereo partly drawn) | 38% (inactive)
22 | Cc1cc(C)cc(NC(=O)Cn2cc(COn3nnc4ccccc43)nn2)c1 | 104% (inactive)
23 | CC(=O)Nc1cccc(Nc2nc(NCc3ccccc3)c3ccccc3n2)c1 | -98.8% (active)
24 | Clc1cccc(Cl)c1/C=C/c1cc(/C=C/c2ccc(Br)cc2)c2ccccc2n1 | 118% (inactive)
25 | Cn1cc(-c2cc3nc(-c4cn(C)c5ncc(Br)cc45)cc(N)n3n2)c2ccccc21 | -89% (active)
26 | N#Cc1c(-c2ccccc2Cl)cc(-c2c[nH]c3ccccc23)[nH]c1=O | 73.1% (inactive)

The compounds below were run on KM12 colon in the same assay as above. Conditions: 10 µM unless noted.

Row | SMILES | growth
27 | Cc1ccc(S(=O)(=O)c2nc(S(=O)(=O)c3ccc(C)cc3)c(N3CCC(O)CC3)s2)cc1 | 72.6% (inactive)
28 | Cc1sc2c(c1C)C(c1ccc(Cl)cc1)=N[C@@H](CC(=O)NCCCCCNC(=O)COc1ccc(C3CCC(=O)NC3=O)cc1)c1nnc(C)n1-2 (stereo partly drawn) | 13.9% (inactive)
29 | COc1ccc2c(c1)C(=N/N=C(\C)c1ccc(OC)c(S(N)(=O)=O)c1)C(=O)N2 | 97.5% (inactive)
30 | COc1cc2oc(-c3cccc(C(=O)Nc4ccc(Cl)cc4)c3)cc(=O)c2c(OCCNC(=O)[C@H](CCC(=O)OC(C)(C)C)NC(=O)OC(C)(C)C)c1OC | 102% (inactive)
31 | COc1ccc(-c2nc3cc(C)ccc3n2CC(=O)N=Nc2c(O)[nH]c3ccc(Cl)cc23)cc1 | 9.61% (active)
32 | C=CC[N+](C)(C)CCn1c2ccccc2c2nc3cc(C)c(C)cc3nc21 | 99% (inactive)
33 | O=C(c1ccc(OCCN2CCOCC2)cc1)C1[C@H](c2ccc(Cl)cc2)[C@@H](c2ccccc2)NC12C(=O)Nc1ccc(Br)cc12 (stereo partly drawn) | 11.7% (inactive)
34 | N#Cc1c(-c2ccc(Br)cc2)nc2n[nH]c(-c3ccc(Br)cc3)c2c1-c1ccc(F)cc1 | 105% (inactive)
35 | Cc1ccccc1[C@H]1C(C(=O)c2ccc(Cl)cc2)C2(N[C@@H]1c1ccccc1)C(=O)Nc1ccc(Cl)cc12 (stereo partly drawn) | -24.3% (active)
36 | COc1cc(C2CC(c3cc(OC)c(OC)c(OC)c3)=NN2C(C)=O)ccc1OCc1ccccc1 (stereo not drawn) | 33.9% (inactive)
37 | Cc1cccc(NC(=O)[C@]23CCC(C)(C)CC2C2=CCC4[C@@]5(C)C[C@@H](O)[C@H](O)[C@@](C)(CO)C5CC[C@@]4(C)[C@]2(C)CC3)c1 (stereo partly drawn) | 3.56% (active)
38 | CC12CC[C@@H]3[C@]4(C)COC(c5cn[nH]c5-c5ccc(Cl)cc5)O[C@@H]4CC[C@@]3(C)[C@@H]1CC(C1=CCOC1=O)O2 (stereo partly drawn) | 31.9% (inactive)
39 | S=c1c2ccccc2nc2n1CCc1c-2[nH]c2ccccc12 | 80.9% (inactive)
40 | CCCCSc1nc(NCCc2c[nH]c3ccccc23)c(C#N)c(-c2ccccc2)n1 | 7.79% (active)
41 | CC(C)c1sc(NC(=O)c2cc(NC(=O)c3cc(NC(=O)c4cscn4)cn3C)cn2C)nc1C(=O)NCCCN(C)C | 59.2% (inactive)
42 | CC(=O)Nc1ccc(-n2cnc3ccc(-c4ccc(O)cc4)cc32)cc1 | 17.8% (inactive)
43 | Cc1ccc(NCC(=O)Cn2cc(COc3ccc(C=Nc4cnc5ccccc5c4)cc3)nn2)cc1 | 105% (inactive)
44 | Cc1ccc([C@H]2C(C(=O)c3ccc(Cl)cc3)C3(N[C@@H]2c2ccccc2)C(=O)Nc2ccc(Br)cc23)cc1 (stereo partly drawn) | 39% (inactive)
45 | Cn1cc(-c2nnc(N)nc2-c2c[nH]c3ccc(Br)cc23)c2cc(Br)cnc21 | 49.3% (inactive)

Row | SMILES | growth
46 | O=C(c1ccccc1)c1ccc2nc(-c3ccc(F)cc3)[nH]c2c1 | 65% (inactive)
47 | COc1ccc(-c2nc(SCC(C)C)nc(NCCc3c[nH]c4ccccc34)c2C#N)cc1 | 52.8% (inactive)
48 | S=C(Nc1ccccc1)Nc1ccc(OCc2nc3ccccc3[nH]2)cc1 | -32% (active)
49 | O=C(/C=C/Nc1ccc(Cl)cc1)c1ccc2c(c1)Nc1ccccc1S2 | 69.3% (inactive)
50 | COc1ccc(C(=O)/C=C/c2ccc(OCc3ccc(F)cc3)c(OC)c2)cc1OC | 14% (inactive)
51 | COc1c(F)ccc(C(=O)Nc2ccc3nc(NC(=O)C4CCCN(S(=O)(=O)c5cccc(C(F)(F)F)c5)C4)sc3c2)c1F (stereo not drawn) | 80% (inactive)
52 | Cn1cc(-c2cc(N)n3nc(-c4c[nH]c5ccccc45)cc3n2)c2cccnc21 | 1.87% (active)
53 | Cc1ccc(C(=O)CSc2nc3ccc(C)cc3c(=O)n2-c2ccc(F)cc2)cc1 | 93.7% (inactive)
54 | O=C(NNc1ccccc1)n1c(=O)c2ccccc2c(=O)n1-c1ccccc1 | 93.3% (inactive)
55 | Cc1nc(Nc2ccccn2)sc1C(=O)CC(SCC(=O)Nc1ccc(Cl)cc1)c1ccccc1F (stereo not drawn) | -19.1% (active)
56 | O=c1onc(-c2cc3ccccc3nc2Cl)n1-c1cccc2ccccc12 | 44.2% (inactive)
57 | N#Cc1c(-c2cccc(Cl)c2Cl)cc(-c2c[nH]c3ccccc23)[nH]c1=O | 64.3% (inactive)
58 | CC(=O)OC[C@@]1(C)C2CC[C@]3(C)C(CC=C4C5CC(C)(C)CC[C@]5(C(=O)Nc5ccc(Br)cc5)CC[C@]43C)[C@@]2(C)C[C@@H](OC(C)=O)[C@@H]1OC(C)=O (stereo partly drawn) | 46.4% (inactive)
59 | Cc1cc(C)cc(NC(=O)Cn2cc(COn3nnc4ccccc43)nn2)c1 | 114% (inactive)
60 | CC(=O)Nc1cccc(Nc2nc(NCc3ccccc3)c3ccccc3n2)c1 | -66% (active)
61 | Clc1cccc(Cl)c1/C=C/c1cc(/C=C/c2ccc(Br)cc2)c2ccccc2n1 | 102% (inactive)
62 | Cn1cc(-c2cc3nc(-c4cn(C)c5ncc(Br)cc45)cc(N)n3n2)c2ccccc21 | -55.5% (active)
63 | N#Cc1c(-c2ccccc2Cl)cc(-c2c[nH]c3ccccc23)[nH]c1=O | 71% (inactive)
